IMPase cell inh – membrane-permeable compound that blocks inositol monophosphatase; P97697; CHO-M1 cells, IP1 accumulation, HTRF TR-FRET ratio; inhibition (IP1 accumulation), % at 46.1 µM; 120,000 tested, under 10 active; active = well fitted curve in the direction sought with a large enough effect in the signal ratio, not every such curve was filed as active; inconclusive = small, poorly fitted or top-dose-only effect, or a change in a side signal; inactive = no such curve, though single readings can be large or run the other way; the % refers to the signal ratio;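 note: cells stimulated with carbachol in lithium chloride buffer; plate controls were DMSO basal wells for no effect and reference inhibitor wells for full effect; higher means more IMPase inhibition seen as more IP1 and lower FRET ratio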
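In this qHTS, compounds (final up to 46 uM) act on CHO-M1 cells that are then activated through the M1 receptor with carbachol, in pH 7.4 buffer containing 50 mM LiCl, for 30 min. IP1 accumulation is quantified by the IP-One immunoassay.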
IMPase Li cell – cell-permeable IMPase inhibitors with lithium potentiation; CHO-M1 cells, IP1 TR-FRET (IP-One), carbachol + lithium; Potency, µM (doses to about 59.4 µM), inactives show at the highest dose activity, negative = IMPase inhibition, actives largely listed as inhibitors; actives 0.35% (n = 210,000); AID 1457;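 note: IP1 builds up when IMPase is blocked and the TR-FRET signal falls; potency is the fitted concentration of half-maximal effect; plate controls were basal vehicle for no effect and high inhibitor control for full effect; nearly all actives have a fitted effect of over 50% in size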
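Test compounds were applied to CHO-M1 cells previously cultured for 16–30 h at 2000 per well. A small lithium amount accompanied them; after 30 min at 37C, IP1 was quantified by TR-FRET.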
HPGD inh – HPGD (human) dehydrogenase inhibition | P15428 | purified HPGD, NADH fluorescence kinetic, PGE2 substrate | Potency, µM, without a hit: top-dose activity change, negative = inhibition, actives largely listed as inhibitors | actives 4.3% (n = 150,000) | AID 894; active = well fitted inhibition curve with a large enough effect, not every such curve was filed as active; inconclusive = small, poorly fitted or top-dose-only effect, or another doubt; inactive = no such curve, though single readings can be large or run the other way; note: potency is the fitted concentration of half-maximal effect
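20 nM HPGD preincubated 15 min at room temperature with compound in 50 mM Tris-HCl pH 8, 0.01% Tween 20. Started with 1 mM NAD+ and 30 uM prostaglandin E2; NADH fluorescence (360/450 nm) read 5 times over 30-s intervals, last minus first.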
ALDH1A1 block – ALDH1A1 (human) enzyme inhibition; P00352; Purified ALDH1A1, NADH fluorescence, propionaldehyde substrate; Potency, µM (top dose mostly 75.3 µM), inactives show top-dose activity, negative = inhibition, most hits filed as inhibitors; actives 7.3% (n = 220,000); active = well fitted inhibition curve with a large enough effect, not every such curve was filed as active; inconclusive = small, poorly fitted or top-dose-only effect, or another doubt; inactive = no such curve, though single readings can be large or run the other way;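 note: potency is the fitted concentration of half-maximal effect; plate controls were no enzyme wells and a reference inhibitor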
Target sequence (P00352 whole entry, looked up): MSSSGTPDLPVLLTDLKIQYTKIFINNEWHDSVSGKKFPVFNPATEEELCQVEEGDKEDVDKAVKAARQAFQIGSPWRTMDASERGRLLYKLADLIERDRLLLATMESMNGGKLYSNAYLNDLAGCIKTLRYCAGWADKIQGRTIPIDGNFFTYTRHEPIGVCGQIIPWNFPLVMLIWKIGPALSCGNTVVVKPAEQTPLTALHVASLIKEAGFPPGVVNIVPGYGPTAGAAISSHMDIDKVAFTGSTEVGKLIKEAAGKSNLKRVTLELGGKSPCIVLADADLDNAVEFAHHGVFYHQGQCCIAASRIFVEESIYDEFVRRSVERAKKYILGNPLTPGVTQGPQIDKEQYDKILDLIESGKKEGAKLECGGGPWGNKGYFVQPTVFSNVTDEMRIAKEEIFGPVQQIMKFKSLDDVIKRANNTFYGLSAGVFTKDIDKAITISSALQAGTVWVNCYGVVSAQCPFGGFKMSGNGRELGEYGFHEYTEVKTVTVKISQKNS
12-hLO inh – inhibitors of human 12-lipoxygenase (ALOX12). P18054. purified 12-hLO, xylenol orange hydroperoxide absorbance. Potency, µM (highest dose often 57.1 µM), for inactives: at the top dose activity change, negative = inhibition, actives largely listed as inhibitors. actives 0.12% (n = 150,000). AID 1452; note: potency is the fitted concentration of half-maximal effect; nearly all actives have a fitted effect of over 55% in size
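Lipoxygenase turnover measured by absorbance at 573 and 405 nm after Fe-XO development. Human 12hLO 150 nM, arachidonate 40 uM, pH 7.0 Hepes buffer with detergent; 15 min compound preincubation, 30 min reaction.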
PNC inhibitor – blocks assembly of the perinucleolar compartment. PC3M PTB-GFP, PNC prevalence imaging, 16 h; hits give low values. activity change (PNC), negative = inhibition, % at 10 µM. actives 3.1% (n = 140,000). AID 2417;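 active = readout at or below -70, meaning at least 70% loss of cells showing the perinucleolar compartment, a nuclear body marking cancer cells; inconclusive = readout between -30 and a set limit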;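 note: plate controls were DMSO wells for no effect and camptothecin positive control wells for full effect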
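Compounds are pinned in duplicate onto adhered PC3M cells stably expressing GFP-tagged PTB and incubated 16 h at 37 C. Cells are then fixed, nuclei stained with Hoechst, and PNC-positive cells counted.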
Active calls of the source: *; ? = inconclusive; . = no result shown; [ ] = dose if it differs, or a comment. Hits are enriched below; roughly 11% of the tested compounds scored in any of these assays. Unless noted, calls come from the whole dose curve; as a rule, active = well fitted curve in the direction sought with a large enough effect; inconclusive = small, poorly fitted or top-dose-only effect, or another doubt; inactive = no such curve, though single readings can be large; an effect the other way counts as inactive or inconclusive. Unless noted, % is set by controls: 0 for no effect and ±100 for the full control effect.

SMILES	IMPase cell inh	IMPase Li cell	HPGD inh	ALDH1A1 block	12-hLO inh	PNC inhibitor
COCCCNC(=O)/C(C#N)=C/c1ccc(F)cc1	.	3%	.	?	.	.
COc1ccc(Cn2nnc3c(=O)[nH]c(C(=O)NCCc4ccc(F)cc4)nc32)cc1OC	7	25%[38.3 µM]	3.2µM*	-6%	-4%	3
Cc1nn(C)c(C)c1/C=N/NC(=O)c1csc2ccccc12	3	-4%	-11%	22µM*	-1%	?
CN=C1N[C@H](c2ccccc2)N(c2ccccc2)S1	21	39%	13µM*	1.3µM*	?	.
COC(=O)c1ccc(C2Nc3c(C)cccc3-c3cc(C)nn32)cc1 (configuration not stated)	2	.	.	.	.	.
CC(C)(C)c1ccc(OCCNC(=S)Nc2ccccc2)cc1	.	0%	.	4%	.	.
COc1ccc(C(=O)c2coc(-c3ccccc3C(=O)O)c2C(=O)O)cc1	.	-4%	-11%	5%	0%	-28
CCC(C(=O)NC1CCCC1)N(C(=O)Cn1nnc(-c2ccc(C)o2)n1)C(C)(C)C (configuration not stated)	11	.	.	?	-3%	7
OCCNc1ncnc2c1ncn2[C@@H]1O[C@@H](CO)[C@H](O)[C@@H]1O	.	-5%	-8%	-6%[13.5 µM]	3%[11.4 µM]	.
Cn1cnnc1SCCC(=O)Nc1ccccc1	4	.	.	-6%	-2%	28
COc1ccc(-n2c(Cc3cccn3C)nnc2SCC(=O)Nc2ccc3c(c2)OCCO3)cc1	-2	-1%[38.3 µM]	-19%	1µM*	7%	17
CC(=O)OC[C@H]1O[C@@H](ON=C(C)C)[C@H](OC(C)=O)[C@@H](OC(C)=O)[C@H]1OC(C)=O	.	.	.	1%[13.5 µM]	.	.
O=c1nc(/C=C/c2cc([N+](=O)[O-])ccc2Cl)cc(C(F)(F)F)[nH]1	1	25%[38.3 µM]	3.2µM*	?	-9%	-27
COc1ccc(CN(C(=O)c2ccccc2F)C2CCS(=O)(=O)C2)cc1 (configuration not stated)	10	.	.	.	.	.
CCCCN=C1NN=C(c2ccc(C)c(C)c2)CS1	.	-8%	.	20µM*	.	.
O=C(Nc1ccccc1)N1CCC2(CC1)CCN(C(=O)c1ccco1)CC2	.	1%	1%	-5%	-1%	.
Cn1cccc1Cc1nnc(SCC(=O)Nc2ccc3c(c2)OCCO3)n1CCc1ccccc1	1	27%[38.3 µM]	-16%	14µM*	6%	?
CCCCC(=O)Nc1ccc(C(=O)NNC(=S)NC(=O)c2cccs2)cc1	-10	.	.	25µM*	-7%	?
Cc1ccsc1/C=C1/SC(N2CC(C)OC(C)C2)=NC1=O (configuration not stated)	.	9%	32µM*	11µM*	2%	14
COC(=O)[C@@]1(Cc2ccccc2)[C@H]2c3cc(C(=O)N(C)C)n(Cc4ccccn4)c3C[C@H]2CN1C(=O)c1ccccc1	.	1%	-7%	-3%	-2%	.
O=C(c1cc(C(F)(F)F)cc(C(F)(F)F)c1)N1CCC2(CC1)CCN(c1ncccn1)CC2	.	-4%	-4%	5%	-3%	.
COC(=O)C1=C(C(=O)OC)[C@@H]2N(Cc3ccccc3)c3ccccc3[C@@]23C[C@@H](C(=O)OC)N(S(=O)(=O)c2ccc4c(c2)OCCN4C)C3=N1	.	10%	-7%	-2%[13.5 µM]	4%[11.4 µM]	.
O=C(C1=C[C@@H](C2CC2)C[C@@H](OCCCCO)O1)N1CCOCC1	.	-2%	.	32µM*	.	.
CC(C)CC(=O)NCc1ccc(F)cc1	5	10%[38.3 µM]	16µM*	-5%	9%	51
COc1ccc2c(=O)c3c(=O)n(Cc4ccco4)c(-c4ccco4)nc3oc2c1	-2	10%[38.3 µM]	22µM*	?	-13%	10
COC(=O)C(CCSC)NC(=O)c1cc2c(n(-c3ccc(C)cc3)c1=O)CC(C)(C)CC2=O (configuration not stated)	2	.	.	.	.	.
